Results on 40 sequences are retold here after the supplement of paper PMC6555819.

For this assay, the system named is PPARg:RXRa 30nM:10nM, anti-RXR (NR concentration 30 nM, RXRa partner concentration 10 nM). Briefly: PBM binding z-score (relative to random genomic background probes); higher = stronger binding; sequences stand for … in GC…GCGATTGACAGCGTAGAATGAAGG
In a few lines:
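The probes on custom Agilent 4×180K protein-binding microarrays were double-stranded, with 34-nt variable regions bearing direct-repeat seeds, single-nucleotide variants, half-site ablations and random human genomic background sequences. Incubation lasted 1 h with ligand-free nuclear receptor dimers in PBS pH 7.4, 2% milk, 0.02% Triton X-100, 1 mM DTT, 0.2 mg/mL BSA and 0.4 mg/ml salmon testes DNA. Antibodies against each partner (one per run) detected bound dimers, and fluorescence scans were regression-normalized. Binding z-scores take the random background probes as reference.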
CGAACGAGGTCATTGACAGGACAGTGAATAGTAA came in with a PBM binding z-score of 3.58. The sequence TCTAGTTGGTCACGGAGGGCACACACGACGGGTA showed a PBM binding z-score of 2.8. With AGAATGAGGTCATTAAGATCAGGGAATTGCGGTC, the PBM binding z-score worked out at 3.8. In the case of CGCACTAGGTCATCCAGGACAGTGAATACATTGA, the PBM binding z-score worked out at 3.65. In turn, TAGCCTAGGTCATGCGGCCCAGTATAGTGTCGGC yielded a PBM binding z-score of 0.144.

Take GATACAGGGTCAGCTACAGGCCAGAGTATGGAAA: the PBM binding z-score was 0.683. Sequence ATCGAAAGGTCGACGCGGTGAGTATACACCGTTT had a PBM binding z-score of 0.887. Turning to CCTGCTAGGTCATGGTCAGCGAATCTACAGTATG, the PBM binding z-score stood at 0.687. With GCTGCTAGGTCAACTGATGGTCACCTAAAGCTCG, the PBM binding z-score worked out at 0.832.

The sequence CCGACTGGGGCAAGGTCACCATAACGCACAGCCA yielded a PBM binding z-score of 2.12.

Sequence TCTCGGAGGACACCAAAGGTCAGAGCTCGACATC showed a PBM binding z-score of 2.56.

Take AGTCAAAGTGCATCTAGGTAACGTAAGATATGCT: the PBM binding z-score came out at 0.727. In turn, CCTACTGGGCCAAAAAGTTCATTGATGCCGATAA came in with a PBM binding z-score of 0.0164. ATTTGTAGGTTACATCCGGGTCATTCAGGCTATG: the PBM binding z-score was found to be 2.12. On to CGAACTAGGTCACCCAGGACAGTGAATACATTGA, for which the PBM binding z-score stood at 4.23. Sequence CGTCCGAGGTCATAGGAGGTCAGTGAAGACAGAT registered a PBM binding z-score of 2.81.

With CCTAGTTGTTCAGGAGGTCACACACCGGATATGA, the PBM binding z-score came to 1.11. The figure for CGAACTACGTCATCCAGGACAGTGAATACATTGA is 0.193.

In turn, AATAAAGGGTCATCGTAGGCCAGAGTACGCACAG came in with a PBM binding z-score of 3.39. With CGTCAAAGTCCAAGGTAACGTAACAGAAAGCAGC, the PBM binding z-score turned out to be 0.129. In the case of TAGCCTAGGTCATACAGGGGCCAGTATAGAAAGC, the PBM binding z-score stood at 0.845. For the sequence CGAACAAGGTCATTGACAGGACAGTGAATAGTAA, the PBM binding z-score turned out to be 2.36. Consider ATATGTAGGTTAGCTGGGGTCATTCACACTAGGC, for which the PBM binding z-score was 2.95.

CGTCCAAGGACAATGCTAGGTCAGTGAAAGCATT yielded a PBM binding z-score of -0.602. As for CGAACGAGGTCATGAGTTGATAGCAAATGCCGAT, the figure is 4.16; as for AGAATGAGGTCAAGATCAGGGAAACAGAATACAT, 4.75; as for CGTCCAAGGTTAAGGTCAGTGAAAGAGACTCGAA, 0.541. As for CATACAGGGTCGGCTAGGCCAGAGTAGGGACGGC, the PBM binding z-score is -0.643. CCTACTGGGCCAAAGAGGTCATTGATGCCGATAA showed a PBM binding z-score of 1.71.

Regarding ATATGTAGGTTAGGGTCAGTCAGAAAGTAGGGAA, the PBM binding z-score worked out at 3.24. As to AGTCAAAGTTTATCTAGGTAACGTAAGATATGCT, the PBM binding z-score is 0.904.

In turn, TAGCCTAGGTCATGCGGGACAGTATAGTGTCGGC yielded a PBM binding z-score of 0.321.

ACTTAAGGGTCAACGAGGTTATAGCACGCGTATA registered a PBM binding z-score of 3.18. The figure for TAGCCTAGTTCATTCAGGGGCCAGTATAGAAAGC is -0.157; for CGAACAAGGTCATCCAGGACAGTGAATACATTGA it is 2.72; for CGTCCGAGGTCAAGGTCAGTGAAAGAGACTCGAA it is 3.9. On to TAGCCGAGGTCATTCAGGGGCCAGTATAGAAAGC, for which the PBM binding z-score was 2.43. CCTACTCGGCCAAAAAGGTCATTGATGCCGATAA returned a PBM binding z-score of 0.833.

As to CCTTACGGGTCCCTCCAGGTTATAGCATCGGAGT, the PBM binding z-score was -0.679. Turning to AACGAAAGGTCGAAGGTGAGTATACCCACCCGAA, the PBM binding z-score worked out at 2.35.
